# Test results as given in PubChem BioAssay (NCI).
# About 83,000 compounds went through this panel and 20% of them were active in at least one assay; those are over-represented in the sample as a whole.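 Single-concentration screen, 48 h exposure, 96-well plates. Endpoint: percent growth. Below 10 = active.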 Unmarked numbers belong to inactive results. Activity calls are given as the source filed them.
# Key:
# Experiment in all cases: NCI-60 one-dose screen, 48 h (100 = growth as untreated, 0 = no growth, -100 = all killed)
# Conditions in all cases: 10 µM unless noted
# [1] = system: RPMI-8226 leukemia
# [2] = system: OVCAR-8 ovarian
# [3] = system: OVCAR-5 ovarian
# [4] = system: OVCAR-4 ovarian
# [5] = system: SK-OV-3 ovarian
# [6] = system: IGROV1 ovarian
# [7] = system: OVCAR-3 ovarian
# [8] = system: HS 578T breast
# [9] = system: NCI/ADR-RES ovarian
# [10] = system: T-47D breast
# [11] = system: BT-549 breast
# [12] = system: MDA-MB-435 melanoma
# [13] = system: SW-620 colon
# [14] = system: MCF7 breast
# [15] = system: HCT-116 colon
# [16] = system: HCC-2998 colon
# [17] = system: KM12 colon
# [18] = system: SR leukemia
Structure (SMILES),growth [1],growth [2],growth [3],growth [4],growth [5],growth [6],growth [7],growth [8],growth [9],growth [10],growth [11],growth [12],growth [13],growth [14],growth [15],growth [16],growth [17],growth [18]
CCC(=O)OC1=CN2C(=NC(c3ccc(N)cc3)=CC2c2cc(OC)c(OC)c(OC)c2)S1 (configuration not stated),17.9%,36.6%,77.7%,57.3%,68.1%,65.4%,24.1%,49%,66.9%,58.2%,26.8%,23.1%,28.3%,16.7%,17.9%,89%,47.4%,
COc1cc(-c2nn(-c3cccc(NC(=O)c4ccc(Cl)c(C(F)(F)F)c4)c3)cc2-c2ccncc2)ccc1Cl,25.4%,38.9%,91.3%,66%,64.3%,48.9%,19.5%,34.7%,13.4%,26.2%,49.7%,-26.8% (active),36.1%,37.6%,24%,,,
COc1cc(-c2nn(-c3cccc(NC(=O)Nc4cccc(C(F)(F)F)c4)c3)cc2-c2ccncc2)ccc1Cl,-14.8% (active),-36.2% (active),28.2%,11.1%,4.13% (active),14%,-42% (active),-13.7% (active),-11.9% (active),-4.03% (active),-15.4% (active),-50% (active),8.92% (active),-6.3% (active),0.0611% (active),-18.4% (active),-27.8% (active),
CCOC(=O)CC(=O)OC,,103%,101%,,101%,,123%,114%,113%,,101%,110%,98.8%,91.5%,104%,104%,115%,76.7%
COc1ccc(/C=C/c2c(C(C)=O)c(C)nc3ccccc23)cc1,60.2%,85.2%,77%,70.1%,80.8%,76.7%,97.6%,106%,86.6%,39.5%,61.6%,69.1%,86.8%,85.8%,70.8%,93.3%,93%,
O=C(Nc1ccc2c(c1)OCO2)C(=O)c1c[nH]c2cc(F)ccc12,64%,59%,77.6%,50.7%,59.7%,59.6%,50.5%,50.1%,47.6%,46.7%,70.3%,34.7%,34.3%,57.7%,56.7%,25.3%,27.1%,
CCN(CC)c1ccc(C(=N)c2ccc(N(CC)CC)cc2)cc1,-32.1% (active),-8.61% (active),-22.1% (active),12.7%,-36.6% (active),-24.8% (active),-38.3% (active),-47.2% (active),-49.9% (active),-27.9% (active),8.11% (active),-35.2% (active),-21% (active),-18.9% (active),-60.1% (active),-74.5% (active),-38.2% (active),
COc1ccc(Nc2nn3c(-c4ccccc4)cc(-c4ccccc4)nc3c2C(N)=O)c(OC)c1,71.8%,27.8%,63.6%,-8.96% (active),63.7%,91.6%,46.2%,56.8%,30.4%,34.9%,46.5%,57.5%,57.2%,46.7%,21.5%,86.9%,51.1%,
COc1ccc(CNCCCN2C(=O)c3ccc4c5c(ccc(c35)C2=O)C(=O)N(CCCNCCCCNCCCN)C4=O)c(OC)c1OC,,4.39% (active),,-48.3% (active),51.7%,-4.4% (active),3.29% (active),73.1%,60.7%,-44.4% (active),60.4%,-39.1% (active),,-19.7% (active),6.94% (active),-3.52% (active),21.2%,6.04% (active)
CCCCCCCC[C@@H](O)CC(=O)N[C@@H](CC(N)=O)C(=O)N[C@@H](CCC(N)=O)C(=O)N[C@@H](CC(=O)c1cc(C)cc(O)c1C(=O)c1c(O)cccc1O)CC(C)C,10.9%,47.6%,39.9%,41.1%,63.4%,15.1%,-3.89% (active),26.9%,93.7%,-3.58% (active),-1.45% (active),-39.6% (active),18.3%,29.9%,-9.35% (active),-72.6% (active),1.64% (active),
Cc1ccc(-c2nc(C#N)c(S(=O)(=O)n3nc(-c4ccccc4)cc3N)o2)cc1,83.4%,90.4%,106%,114%,94.8%,101%,17.7%,95.6%,94.9%,18.2%,96.8%,100%,31.8%,79.5%,63%,112%,107%,
O=C(Nc1cccc(-n2cc(-c3ccncc3)c(-c3ccc(Cl)c(O)c3)n2)c1)Nc1cccc(C(F)(F)F)c1,1.63% (active),10.6%,62.4%,41.5%,21.2%,28.6%,0.81% (active),29.4%,24.9%,18.5%,36%,15.6%,28.5%,10.3%,9.75% (active),40.1%,2.46% (active),
Fc1ccc(CNCCNc2ncnc3c2cnn3-c2ccccc2)cc1,84.6%,88%,98.6%,97.4%,94.6%,94.2%,109%,92.1%,95.8%,83.7%,102%,95.4%,103%,96.5%,99.9%,,107%,
COc1cc(-c2nn(-c3cccc(NC(=O)c4cccc(C(F)(F)F)c4)c3)cc2-c2ccncc2)ccc1Cl,-1.13% (active),11.8%,49.3%,46.5%,7.18% (active),34%,-25.6% (active),-5.69% (active),2.75% (active),29%,26%,-39.6% (active),36%,3.58% (active),8.15% (active),,13.4%,
COc1ccc(S(=O)(=O)n2cc(C(=O)C(=O)Nc3ccncc3)c3ccccc32)cc1F,48.6%,69%,81.1%,73.4%,85%,72%,85.6%,88.1%,67.2%,67.9%,77%,58%,83.3%,69.8%,69.5%,73.5%,75%,
O=C(Nc1ccc2c(c1)OCCO2)C(=O)c1c[nH]c2ccccc12,21.6%,53.5%,45.2%,51.2%,12.8%,44.5%,-45.1% (active),13.1%,-30.3% (active),42.7%,44.2%,-29.1% (active),18%,18.4%,14.7%,,10.8%,
O=C(Nc1cccc(-n2cc(-c3ccncc3)c(-c3ccc(Cl)c(O)c3)n2)c1)Nc1ccc(Cl)c(C(F)(F)F)c1,-10.5% (active),-41.8% (active),23.3%,-3.42% (active),7.47% (active),10.4%,-43% (active),-7.39% (active),-16.9% (active),-7.12% (active),1.33% (active),-31.3% (active),-19.7% (active),-16.6% (active),-51% (active),,-27.3% (active),
O=C(c1ccccc1)c1c(/C=C/c2ccccc2)c2ccccc2[nH]c1=O,94.6%,90.9%,90.4%,97.7%,102%,95.4%,97.6%,88.7%,97.5%,93.5%,92.4%,98.2%,,,100%,111%,,
